The nature of experiment [1]: small molecules captured by biotinylated probe aFSTL3 – biochemical, small-molecule microarray, fluorescence 635/667, stem cell growth factor project, primary screen (AID 1064).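 Further: measures binding of the biotinylated anti-FSTL3 antibody to printed compounds.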 To be noted: higher = more signal.
Experiment [2] in a line: binders from COS7 lysate, DM2A8 probe, primary screen, torsin A project, cell lysate, small-molecule microarray, fluorescence 635/667 (AID 1065). To be noted: higher = more signal, COS7 lysate expressing mutant human TOR1A.
The nature of experiment [3]: small molecules captured by biotinylated probe aFGF2 – biochemical, small-molecule microarray, fluorescence 635/667, stem cell growth factor project, primary screen (AID 1067).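 Further: measures binding of biotinylated aFGF2 protein to printed compounds on slides; z-score merges feature fluorescence and signal-to-noise across triplicate slides.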 To be noted: higher = more signal.
Experiment [4] can be described thus: small molecules captured by biotinylated probe aFGF10 – biochemical, small-molecule microarray, fluorescence 635/667, stem cell growth factor project, primary screen (AID 1071).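 Further: score merges 667 nm spot intensity and signal to noise from triplicate slides.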 The following applies: higher = more signal.
In experiment [5] the target is Neurogenic locus notch homolog protein 2 (Homo sapiens) (UniProt Q04721). As to the kind of experiment: small molecules binding Notch2 protein – biochemical, small-molecule microarray, 635 nm fluorescence, stem cell growth factors, primary screen (AID 1073). The following applies: higher = more signal.
The target in experiment [6] is Pro-neuregulin-1, membrane-bound isoform (Homo sapiens) (UniProt Q02297). As to the kind of experiment: small molecules binding neuregulin-1 protein – biochemical, small-molecule microarray, fluorescence 635/667, psychiatric disease protein project, primary screen (AID 1075).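 Further: score combines 667 nm spot fluorescence with signal to noise.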 To be noted: NRG1 binding, 635 nm fluorescence, higher = more signal.
Sequence of Pro-neuregulin-1, membrane-bound isoform (Homo sapiens) (Q02297 whole entry, looked up, the tested form may be a part, canonical isoform): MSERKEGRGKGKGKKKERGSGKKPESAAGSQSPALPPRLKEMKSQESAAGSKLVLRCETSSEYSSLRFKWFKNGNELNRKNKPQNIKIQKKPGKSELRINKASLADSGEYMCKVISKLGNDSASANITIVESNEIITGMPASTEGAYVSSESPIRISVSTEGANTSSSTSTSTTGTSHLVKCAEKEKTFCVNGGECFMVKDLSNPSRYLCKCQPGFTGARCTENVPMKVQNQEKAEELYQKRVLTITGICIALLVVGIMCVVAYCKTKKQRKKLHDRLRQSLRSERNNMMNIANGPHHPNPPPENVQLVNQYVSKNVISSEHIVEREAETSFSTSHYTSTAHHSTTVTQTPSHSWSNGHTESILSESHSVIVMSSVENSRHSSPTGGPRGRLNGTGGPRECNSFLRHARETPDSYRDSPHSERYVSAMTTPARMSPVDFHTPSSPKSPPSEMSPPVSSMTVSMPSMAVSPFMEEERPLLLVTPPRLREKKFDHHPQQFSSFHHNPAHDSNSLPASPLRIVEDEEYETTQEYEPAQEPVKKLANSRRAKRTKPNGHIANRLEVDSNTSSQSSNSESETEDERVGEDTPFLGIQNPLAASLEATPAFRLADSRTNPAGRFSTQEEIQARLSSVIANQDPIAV
Experiment [7] deals with Neuregulin-1 EGF-like domain. Nature of the experiment: small molecules binding NRG1 EGF domain – biochemical, small-molecule microarray, 635 nm fluorescence, primary screen (AID 1081).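 Further: binding of the protein to compounds printed on small-molecule microarray slides.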 To be noted: higher = more signal.
Experiment [8] is described as follows: FRG1 expression reporter modulators in myotubes – cell-based, C2C12 myotubes, firefly/Renilla luciferase, luminescence, FRG1 inhibition for FSHD, primary screen (AID 1084). To be noted: FRG1 promoter luciferase, higher = more signal, called active from +8 up or from −8 down.
Experiment [9] in a line: small molecules captured by biotinylated probe aFST – biochemical, small-molecule microarray, fluorescence 635/667, stem cell growth factor project, primary screen (AID 1086).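 Further: score merges 667 nm fluorescence with signal-to-noise of each printed compound spot.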 To be noted: higher = more signal.
Experiment [10] is described as follows: binders of probe aHhip on microarray, primary screen, stem cell growth factor project, biochemical, small-molecule microarray, fluorescence 635/667 (AID 1087).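 Further: score merges spot fluorescence at 667nm with spot signal to noise ratio.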 The following applies: higher = more signal.
In experiment [11] the test system is PRMT1 (protein arginine N-methyltransferase 1). Nature of the experiment: small molecules binding arginine methyltransferase PRMT1 – biochemical, small-molecule microarray, 635 nm fluorescence, primary screen (AID 1088).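 Further: binding of Prmt1 protein to compounds spotted on small-molecule microarray slides.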 The following applies: higher = more signal.
Experiment [12] is described as follows: growth effects on S. cerevisiae YJM789 – YJM789 clinical isolate, OD600, 24 h, basal, primary screen (AID 1089).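 Further: growth of clinical yeast isolate S. cerevisiae YJM 789 seeded 1000 cells per well; test concentration not given here.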 The following applies: higher = more signal, called active from +8 up or from −8 down.
Experiment [13] can be described thus: S. pombe growth modifiers, basal conditions – strain 972, OD600, 24 h, no modulator, primary screen (AID 1090).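 Further: basal condition with compound alone and no growth modifier present; test concentration not given here.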 To be noted: S. pombe 972 growth, higher = more signal, called active from +8 up or from −8 down.
A short description of experiment [14]: budding yeast growth modifiers under rapamycin – strain BY4716, OD600, 96 h, primary screen (AID 1091). Further: test concentration not given here. To be noted: S. cerevisiae BY4716 + rapamycin, higher = more signal, called active from +8 up or from −8 down.
Experiment [15] deals with Torsin-1A-interacting protein 2 (Homo sapiens) (UniProt Q8NFQ8). As to the kind of experiment: small molecules binding lysate-expressed LULL1 – cell lysate, human LULL1 lysate, 635/667 nm fluorescence, primary screen (AID 1092).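 Further: probe is lysate of COS7 cells overexpressing human LULL1; score merges per-feature 667 nm fluorescence with signal-to-noise.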 The following applies: small-molecule microarray, hLULL1 lysate binding, 635 nm fluorescence; higher = more signal.
Sequence of Torsin-1A-interacting protein 2 (Homo sapiens) (Q8NFQ8 whole entry, looked up): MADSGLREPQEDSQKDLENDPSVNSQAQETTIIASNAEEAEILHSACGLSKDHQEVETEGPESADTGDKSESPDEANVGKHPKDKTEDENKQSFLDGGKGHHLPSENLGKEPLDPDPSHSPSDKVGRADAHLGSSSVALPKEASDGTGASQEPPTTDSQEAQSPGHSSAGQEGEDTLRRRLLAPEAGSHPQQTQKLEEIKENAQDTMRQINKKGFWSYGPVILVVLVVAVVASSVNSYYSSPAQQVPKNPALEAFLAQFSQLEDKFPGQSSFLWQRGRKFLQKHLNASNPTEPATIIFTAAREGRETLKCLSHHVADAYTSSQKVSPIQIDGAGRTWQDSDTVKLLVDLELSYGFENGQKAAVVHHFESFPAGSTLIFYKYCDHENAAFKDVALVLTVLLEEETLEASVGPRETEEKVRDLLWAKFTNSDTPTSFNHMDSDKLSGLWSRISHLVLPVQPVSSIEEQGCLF
Experiment [16] can be described thus: optical density change of DRC41 E. coli – strain DRC41, OD650, 24 h, E. coli filamentation project, primary screen (AID 1093).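 Further: MC1000 strain lacking acrAB efflux and sulA so SOS filamentation is blocked; test concentration not given here.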 To be noted: E. coli DRC41 growth, higher = more signal, called active from +8 up or from −8 down.
Experiment [17] in a line: probe aLefty2 binding to arrayed compounds – biochemical, biotinylated probe, 635/667 nm fluorescence, primary screen (AID 1094).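 Further: score merges spot fluorescence near 667 nm with spot signal-to-noise ratio.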 To be noted: small-molecule microarray, higher = more signal.
Experiment [18] deals with Noggin (protein binding on small-molecule microarray). Nature of the experiment: small molecules binding Noggin protein – biochemical, 635/667 nm fluorescence, primary screen (AID 1095).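 Further: score merges 667 nm feature fluorescence with signal to noise over triplicate slides.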 To be noted: 635 nm fluorescence, higher = more signal.
Experiment [19] has as its target Neurogenic locus notch homolog protein 3 (Homo sapiens) (UniProt Q9UM47). As to the kind of experiment: small molecules binding NOTCH3 protein – biochemical, 635/667 nm fluorescence, primary screen (AID 1096). The following applies: small-molecule microarray, 635 nm fluorescence, higher = more signal.
A short description of experiment [20]: probe aEGFR binding to arrayed compounds – biochemical, biotinylated probe, 635/667 nm fluorescence, primary screen (AID 1097).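 Further: probe is a biotinylated anti-EGFR antibody binding compounds printed on slides; score combines fluorescence near 667 nm and signal to noise of each spot.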 The following applies: small-molecule microarray, higher = more signal.

Structures are written as SMILES. Active and inactive are the calls of the source.

Sequence of Neurogenic locus notch homolog protein 3 (Homo sapiens) (Q9UM47 whole entry, looked up): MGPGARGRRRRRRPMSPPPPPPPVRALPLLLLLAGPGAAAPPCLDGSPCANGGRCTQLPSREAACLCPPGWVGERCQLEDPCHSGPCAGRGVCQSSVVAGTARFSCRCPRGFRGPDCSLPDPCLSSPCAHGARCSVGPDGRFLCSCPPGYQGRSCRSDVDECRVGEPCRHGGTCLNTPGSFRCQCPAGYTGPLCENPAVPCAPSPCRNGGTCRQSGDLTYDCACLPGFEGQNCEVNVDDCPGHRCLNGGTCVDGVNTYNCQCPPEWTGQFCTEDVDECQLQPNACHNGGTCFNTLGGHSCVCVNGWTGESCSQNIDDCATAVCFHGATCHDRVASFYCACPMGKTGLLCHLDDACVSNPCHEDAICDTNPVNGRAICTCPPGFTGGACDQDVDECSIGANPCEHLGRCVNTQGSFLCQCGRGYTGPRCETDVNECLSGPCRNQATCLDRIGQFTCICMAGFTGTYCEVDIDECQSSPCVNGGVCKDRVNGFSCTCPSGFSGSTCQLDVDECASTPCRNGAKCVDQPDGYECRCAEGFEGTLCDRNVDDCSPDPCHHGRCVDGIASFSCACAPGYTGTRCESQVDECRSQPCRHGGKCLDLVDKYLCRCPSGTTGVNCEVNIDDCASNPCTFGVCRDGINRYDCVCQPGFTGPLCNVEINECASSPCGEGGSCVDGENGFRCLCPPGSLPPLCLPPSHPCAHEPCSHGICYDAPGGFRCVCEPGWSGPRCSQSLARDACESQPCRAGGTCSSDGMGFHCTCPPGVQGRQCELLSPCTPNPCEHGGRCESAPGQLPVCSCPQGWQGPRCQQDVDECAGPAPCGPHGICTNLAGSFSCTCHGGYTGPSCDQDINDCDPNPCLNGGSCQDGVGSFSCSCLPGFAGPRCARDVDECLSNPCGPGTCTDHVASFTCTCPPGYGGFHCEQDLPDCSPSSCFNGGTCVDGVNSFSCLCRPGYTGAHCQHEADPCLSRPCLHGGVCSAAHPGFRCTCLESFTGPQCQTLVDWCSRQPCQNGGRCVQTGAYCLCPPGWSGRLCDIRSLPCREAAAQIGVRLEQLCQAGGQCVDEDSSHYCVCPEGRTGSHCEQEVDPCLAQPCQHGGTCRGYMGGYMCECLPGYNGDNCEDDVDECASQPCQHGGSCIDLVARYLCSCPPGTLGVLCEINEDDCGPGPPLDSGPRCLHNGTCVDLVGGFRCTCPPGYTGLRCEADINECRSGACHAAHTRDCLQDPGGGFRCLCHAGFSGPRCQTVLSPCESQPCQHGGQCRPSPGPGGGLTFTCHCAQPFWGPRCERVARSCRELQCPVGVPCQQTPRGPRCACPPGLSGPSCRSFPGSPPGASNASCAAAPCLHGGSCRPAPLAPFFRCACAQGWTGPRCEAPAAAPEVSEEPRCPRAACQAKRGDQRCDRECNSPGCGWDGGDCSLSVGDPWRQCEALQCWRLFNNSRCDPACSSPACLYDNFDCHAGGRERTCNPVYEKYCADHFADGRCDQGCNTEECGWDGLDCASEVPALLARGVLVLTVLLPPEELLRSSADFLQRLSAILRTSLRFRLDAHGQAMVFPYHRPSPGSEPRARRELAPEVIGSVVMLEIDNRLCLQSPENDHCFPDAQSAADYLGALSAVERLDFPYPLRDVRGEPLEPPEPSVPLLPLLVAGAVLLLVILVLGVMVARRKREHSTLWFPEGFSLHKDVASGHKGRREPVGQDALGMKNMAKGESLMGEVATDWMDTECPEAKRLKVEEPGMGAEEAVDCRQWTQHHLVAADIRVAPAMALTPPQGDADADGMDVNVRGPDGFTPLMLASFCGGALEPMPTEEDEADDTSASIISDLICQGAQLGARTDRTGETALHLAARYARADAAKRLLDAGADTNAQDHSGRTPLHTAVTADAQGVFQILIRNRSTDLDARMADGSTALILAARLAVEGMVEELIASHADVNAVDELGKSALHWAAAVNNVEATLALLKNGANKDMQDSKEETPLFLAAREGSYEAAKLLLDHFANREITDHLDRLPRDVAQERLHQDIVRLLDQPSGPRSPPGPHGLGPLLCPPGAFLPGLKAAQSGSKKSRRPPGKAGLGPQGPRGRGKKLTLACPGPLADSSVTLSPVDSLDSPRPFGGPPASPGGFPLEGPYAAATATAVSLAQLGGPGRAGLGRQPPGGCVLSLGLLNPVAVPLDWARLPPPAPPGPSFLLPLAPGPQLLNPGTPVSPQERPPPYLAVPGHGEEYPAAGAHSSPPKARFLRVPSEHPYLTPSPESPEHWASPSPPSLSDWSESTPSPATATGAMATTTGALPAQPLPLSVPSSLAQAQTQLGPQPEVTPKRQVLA

As to `COc1cc2c(cc1O)C(C1CC1)N(Cc1ccc([N+](=O)[O-])o1)CC2` (stereo not given), the composite z-score in experiment [1] was -0.0848; in [2], -0.242; in experiment [3], -0.0226; in [4] it was 0.682; in experiment [5] it was 1.52; in experiment [6] it was 1.49. The composite z-score was 1.03 in [7]; 0.609 in experiment [9]; -0.0003 in [10]; 0.287 in experiment [11]; 1.85 in [15]; -0.0046 in experiment [17]. Also, the composite z-score in experiment [18] was -0.2; in experiment [19] it was 0.903; in [20], -0.0734. Further, the z-score in experiment [8] is -1.1 (inactive); in experiment [12], -0.123 (inactive); in experiment [13], -3.53 (inactive); in experiment [14], -2.16 (inactive); in [16], -1.16 (inactive).
`COCC1=C([C@H](O)CCc2ccccc2)[C@H](CO)n2c(=O)n(-c3ccccc3)c(=O)n2C1`: the composite z-score in experiment [1] was -0.13; in experiment [2], -0.235; in [3], -0.112; in [4], 0.204; in [5] it was -0.423; in experiment [6], -0.675. The composite z-score in experiment [7] is -0.416; in experiment [9], -0.371; in experiment [10], -0.156; in experiment [11], -0.872; in experiment [15] it was -0.728; in experiment [17] it was -0.0146. The composite z-score in experiment [18] is -0.0338; in [19], -0.907; in [20], -0.253. Also, the z-score is -3.19 (inactive) in experiment [8]; -1.47 (inactive) in [12]; -1.41 (inactive) in [13]; -0.259 (inactive) in experiment [14]; 2.86 (inactive) in experiment [16].
Consider `CC(C)CNC(=O)[C@@H]1c2ccccc2C(=O)N(C(C)C)[C@H]1c1ccc(CO)cc1`, for which the composite z-score in experiment [1] is 0.172; in [2], -0.0466; in experiment [3], -0.138; in experiment [4], -0.466; in experiment [5] it was -0.811; in experiment [6] it was -0.566. In addition, the composite z-score is 1.41 in experiment [7]; -0.117 in experiment [9]; -0.261 in experiment [10]; 0.12 in experiment [11]; 2.33 in experiment [15]; -0.166 in experiment [17]. Further, the results for the composite z-score in [18], in experiment [19] and in [20] were 0.126, 0.0151 and -0.246, respectively. The z-score in [8] was -0.981 (inactive); in experiment [12] it was -1.37 (inactive); in [13], 0.0396 (inactive); in experiment [14] it was -0.421 (inactive); in experiment [16], 0.794 (inactive).
Regarding `COCCOC(=O)N1C(=O)[C@@]2(c3cc(C#CCC(C(=O)OC)C(=O)OC)ccc31)[C@H](c1ccc(OCCO)cc1)N1[C@H](c3ccccc3)[C@H](c3ccccc3)OC(=O)[C@H]1[C@@H]2C(=O)N1CCCCCCC1`, the composite z-score amounted to 3.74 in experiment [1]; 1.64 in [2]; 0.671 in experiment [3]; 0.304 in [4]; 1.37 in experiment [5]; 0.812 in [6]. In addition, the composite z-score in experiment [7] is 1.3; in experiment [9], 3.32; in experiment [10] it was 3.43; in experiment [11], 1.56; in experiment [15] it was 3.6; in experiment [17], 1.68. The composite z-score in experiment [18] was 1.43; in experiment [19], 1.06; in experiment [20], 1.03. Besides, the z-score is 0.562 (inactive) in [8]; 1.9 (inactive) in [12]; 0.911 (inactive) in experiment [13]; 3.67 (inactive) in experiment [14]; 1.43 (inactive) in experiment [16].
In the case of `CC1CC/C=C\[C@H]2OC34C=CCN(c5ccc(Cl)cc5)C(=O)[C@H]3N(CCCO)C(=O)[C@]4(C)C2C(=O)O1` (stereo not given in full), the composite z-score is 0.316 in [1]; -1.4 in experiment [2]; -0.162 in experiment [3]; -1.11 in experiment [4]; -0.932 in experiment [5]; 1.38 in experiment [6]. Moreover, the composite z-score in experiment [7] was 1.64; in experiment [9], -0.558; in [10] it was -0.296; in experiment [11], -1.33; in experiment [15] it was -0.265; in [17], -0.154. In addition, the composite z-score in [18] was -0.774; in [19], -0.105; in experiment [20], -0.151. In addition, the z-score in experiment [8] was -0.0856 (inactive); in experiment [12] it was 0.0887 (inactive); in experiment [13], -0.117 (inactive); in [14] it was 1.13 (inactive); in experiment [16], -0.643 (inactive).

Source of the values: PubChem BioAssay.
